Bioassay records deposited in PubChem BioAssay by National Center for Advancing Translational Sciences (NCATS).
Rows were chosen to be rich in hits. Some 6% of all compounds tested hit in one or more screens of this group.
Tau ThT inhib: inhibitors of human tau fibril formation, thioflavin T binding. P10636. recombinant tau K18 P301L, heparin-induced fibrillization, ThT fluorescence. Potency, µM (top dose mostly 57.4 µM), for inactives: top-dose activity, negative = inhibition, actives largely listed as inhibitors. hit rate 2.1% among 270,000. AID 1460; note: % is set by controls: 0 for no effect and ±100 for the full control effect; nearly all actives have a fitted effect of over 55% in size
Target sequence (P10636 561-689 P618L limits assumed): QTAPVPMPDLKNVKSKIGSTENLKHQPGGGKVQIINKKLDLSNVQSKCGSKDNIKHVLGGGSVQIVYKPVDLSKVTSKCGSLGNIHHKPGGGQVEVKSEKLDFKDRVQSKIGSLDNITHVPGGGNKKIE
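K18 P301L tau (15 uM + 0.24 uM Alexa 594-tagged), heparin 20 uM, NaOAc pH 7, 6 h 37 C; ThT 30 uM, 1 h RT, ex 450/em 510 nm.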
Tau FP inhib: blocks human tau fibril formation measured by polarization. P10636. K18 P301L tau heparin fibrillization, Alexa594 FP, 6 h. Potency, µM (series often up to 57.7 µM), for the others: top-dose activity, negative = inhibition, actives largely listed as inhibitors. hit rate 0.39% among 280,000. AID 1468; note: % is set by controls: 0 for no effect and ±100 for the full control effect; nearly all actives have a fitted effect of over 55% in size
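FP of Alexa 594-tau after heparin (20 uM) induction. Substrate: human K18 P301L, 15 uM unlabeled, 0.24 uM labeled. Buffer 100 mM sodium acetate pH 7. 6 hr, 37 C.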
PLK1 PBD inh: inhibitors of human PLK1 polo-box domain binding; Potency, µM, for the others: max response, negative = inhibition, most hits filed as inhibitors; hit rate 2.8% among 360,000; AID 720504; Plk1 PBD binding of FITC phosphopeptide, fluorescence polarization; P53350; note: series mostly up to about 57 µM; % is set by controls: 0 for no effect and ±100 for the full control effect; nearly all actives have a fitted effect of over 65% in size
Target sequence (P53350 whole entry, looked up, the tested form may be a part): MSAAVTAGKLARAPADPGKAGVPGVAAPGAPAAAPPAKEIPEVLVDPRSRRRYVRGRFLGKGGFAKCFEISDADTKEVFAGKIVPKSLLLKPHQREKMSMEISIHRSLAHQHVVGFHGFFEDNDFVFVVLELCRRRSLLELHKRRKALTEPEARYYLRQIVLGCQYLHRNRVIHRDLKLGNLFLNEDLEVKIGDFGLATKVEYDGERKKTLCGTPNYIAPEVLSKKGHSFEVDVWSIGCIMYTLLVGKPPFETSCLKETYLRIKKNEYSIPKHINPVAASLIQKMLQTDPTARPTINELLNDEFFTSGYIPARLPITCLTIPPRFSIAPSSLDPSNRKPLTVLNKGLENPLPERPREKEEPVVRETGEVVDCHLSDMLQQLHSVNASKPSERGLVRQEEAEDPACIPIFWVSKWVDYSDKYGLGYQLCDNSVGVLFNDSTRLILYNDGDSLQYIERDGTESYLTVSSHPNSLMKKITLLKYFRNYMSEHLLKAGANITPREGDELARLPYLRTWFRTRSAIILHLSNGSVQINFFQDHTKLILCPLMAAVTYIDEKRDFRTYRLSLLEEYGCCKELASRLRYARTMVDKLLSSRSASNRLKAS
Sfp PPTase inh: inhibitors of Bacillus subtilis Sfp phosphopantetheinyl transferase. Q9F4F7. Biochemical Sfp PPTase activity, qHTS. Potency, µM, inactives show largest response in the series, negative = inhibition, most hits filed as inhibitors. hit rate 3.5% among 310,000;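 note: the enzyme is Sfp with the accession as filed and its product quenches rhodamine fluorescence; 0% = enzyme reaction without inhibitor and -100% = no enzyme wells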
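Fluorescence-quenching assay with 15 nM Sfp, 5 uM rhodamine-CoA and 12.5 uM BHQ-2-labelled ybbR peptide in pH 7.6 Hepes/MgCl2 buffer. Enzyme was pre-incubated with compound for 15 min at room temperature. Rate was taken from the 30-min fluorescence change (525/598 nm).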
VDR inhibitor: inhibitors of human vitamin D receptor. P11473. VDR-SRC2-3 peptide fluorescence polarization, 2 h. hit rate 0.93% among 400,000. Potency, µM, for the others: max response, negative = inhibition, usual class: inhibitors. AID 504847; note: % is set by controls: 0 for no effect and ±100 for the full control effect
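The screen uses fluorescence polarization to detect compounds that interfere with recruitment of the SRC2-3 coactivator peptide to VDR; plates are read after 2 h at room temperature.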
Tau fluor counter: counter-screen for tau fibril formation inhibitors. tau K18 P301L (four-repeat tau fragment) Alexa594 fluorescence, heparin fibrillization. Potency, µM (top dose mostly 57.7 µM), for the others: at the highest dose activity change, negative = decrease. hit rate 0.93% among 280,000. AID 1463; note: % is set by controls: 0 for no effect and ±100 for the full control effect; nearly all actives have a fitted effect of over 55% in size
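Human K18 P301L tau (15 uM unlabeled plus 0.24 uM Alexa 594-labeled, final) in 100 mM sodium acetate pH 7 was mixed with compound and 20 uM heparin and incubated 6 hr at 37 C.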
VDR confirm: inhibits human vitamin D receptor, primary hit validation | hit rate 89% among 840 | Potency, µM, actives largely listed as inhibitors | shares compounds with VDR inhibitor | VDR-coactivator inhibition assay, qHTS confirmation | AID 602199
VDR FP fluor: blocks human VDR-coactivator binding in fluorescein assay | shares compounds with VDR inhibitor | VDR-coactivator binding, fluorescein fluorescence polarization | Potency, µM (doses to about 57.1 µM), without a hit: at the highest dose activity change, negative = inhibition, actives largely listed as inhibitors | hit rate 48% among 840
VDR bla reporter: confirmation of human vitamin D receptor inhibitors in reporter cells; VDR beta-lactamase reporter cells, FRET ratio; cells co-treated with VDR agonist LG190178; Potency, µM (highest dose often 46.1 µM), inactives show top-dose activity change, negative = inhibition, actives largely listed as inhibitors; shares compounds with VDR inhibitor; hit rate 23% among 840; note: % is set by controls: 0 for no effect and ±100 for the full control effect
VDR viability: counter-screen for vitamin D receptor inhibitors: cytotoxicity; AID 602204; cytotoxicity counter-screen, cell viability, qHTS; shares compounds with VDR inhibitor; Potency, µM (series often up to 48.3 µM), without a hit: at the top dose activity change, negative = cytotoxicity, most hits filed as cytotoxic; hit rate 18% among 840;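 note: plate controls were DMSO for no effect and high-concentration cycloheximide for full effect; nearly all actives have a fitted effect of over 75% in size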
TbPYK confirm: Trypanosoma brucei pyruvate kinase inhibition, cherry-pick confirmation; shares compounds with PLK1 PBD inh; hit rate 67% among 890; Potency, µM (series often up to 76.9 µM), for inactives: at the highest dose activity change, negative = inhibition, usual class: inhibitors; AID 720569; recombinant TbPYK, Kinase-Glo ATP luminescence; note: % is set by controls: 0 for no effect and ±100 for the full control effect; nearly all actives have a fitted effect of over 70% in size
TbPYK ADP-Glo: inhibits T. brucei pyruvate kinase in orthogonal ADP-Glo assay; shares compounds with PLK1 PBD inh; recombinant TbPYK, ADP-Glo luminescence, 60 min; Potency, µM (series often up to 76.9 µM), for inactives: top-dose activity change, negative = inhibition, actives largely listed as inhibitors; hit rate 62% among 890; note: % is set by controls: 0 for no effect and ±100 for the full control effect; nearly all actives have a fitted effect of over 75% in size
Active calls of the source: *; ? = inconclusive; . = not tested or not shown; [ ] = another dose, or the depositor's remark. Calls come from the whole dose curve; as a rule, active = well fitted curve in the direction sought with a large enough effect; inconclusive = small, poorly fitted or top-dose-only effect, or another doubt; inactive = no such curve, though single readings can be large; an effect the other way counts as inactive or inconclusive. Potency is the fitted concentration of half-maximal effect.

SMILES	Tau ThT inhib	Tau FP inhib	PLK1 PBD inh	Sfp PPTase inh	VDR inhibitor	Tau fluor counter	VDR confirm	VDR FP fluor	VDR bla reporter	VDR viability	TbPYK confirm	TbPYK ADP-Glo
COc1cccc(Nc2sc(C(=O)c3ccc4c(c3)OCO4)c(N)c2S(=O)(=O)c2ccccc2)c1	-1%	?	.	.	13%	-20%	.	.	.	.	.	.
O=C1N=c2ccccc2=C1c1c(O)n(-c2cccc(F)c2)[nH]c1=O	14µM*	?	5.3µM*	11µM*	71µM*	-25%	6*	?	-2%	-2%	3.5µM*	7.9µM*
Cc1ccc(C2=CSC3=NCCN23)c(C)c1	-3%	-1%	?	-26%	-3%	0%	.	.	.	.	13µM*	16µM*
CCOC(=O)N1CCN(C(=O)C(C)c2ccc([N+](=O)[O-])cc2)CC1 (stereo not given)	.	.	-3%	8%	-7%	.	.	.	.	.	.	.
CC1(C)CC(=O)C(CSC(=O)c2ccccc2)C(=O)C1	.	.	9.5µM*	.	.	.	.	.	.	.	5.6µM*	14µM*
Cc1cc(Nc2ccccc2C(=O)O)n2ncnc2n1	.	.	-14%	.	.	.	.	.	.	.	.	.
COc1ccc(NC(=S)N(CCN(C)C)C(C)c2ccncc2)cc1Cl (stereo not given)	.	8%	-29%	-3%	9%	0%	.	.	.	.	.	.
CC(=O)Nc1nc(-c2ccc([N+](=O)[O-])cc2)cs1	-5%	9%	-3%	17%	-7%	-7%	.	.	.	.	.	.
O=C(O)/C=C/C(=O)c1ccc2c(c1)NC(=O)CO2	?	?	?	8.9µM*	22µM*	-1%	9.5*	?	11%	10%	16µM*	16µM*
CC(=O)C1=C(C)NC(SCC(=O)c2ccccc2)=C(C#N)C1CC(C)C (stereo not given)	-18%	-8%	-26%	20µM*	-15%	-19%	.	.	.	.	?	40µM*
COc1ccc(N2CCN(C(=O)C(C)n3c(=O)cc(C(F)(F)F)c4c(C)nn(C)c43)CC2)cc1 (stereo not given)	?	7%	.	.	6%	-20%	.	.	.	.	.	.
COCCN(CC(=O)NC1CCCCC1)C(=O)/C=C/C(=O)c1ccc(OC)cc1O	-4%	-6%[2.34 µM]	21µM*	0%	16µM*	-5%	9.5*	?	21µM*	?	7.1µM*	13µM*
COC1=C(C)C(O)=C(C(=O)/C=C/c2ccccc2)C(=O)C1(C)C	?	-1%	-3%	2%	20µM*	0%	17*	20µM*	?	-3%	.	.
Nc1ccc(N2CCCC2)c(S(=O)(=O)Nc2cccc(C(F)(F)F)c2)c1	.	.	4.7µM*	.	40µM*	.	11*	?	-4%	17%	.	.
CC(=O)C1=C(c2ccc(Br)cc2)C(=O)c2ccccc2C1=O	8.9µM*	?	-21%	-15%	25µM*	?	5*	7.9µM*	2.9µM*	8.4µM*	.	.
Cc1ccc(O)c(N=Nc2ccccc2)n1	18µM*	8%	-8%	?	0%	-14%	.	.	.	.	10µM*	15%
CCOc1ccc(S(=O)(=O)N(C(=O)c2ccco2)c2cc3sc(=O)oc3c3ccccc23)cc1	14µM*	28µM*	?	5.6µM*	32µM*	-22%	.	.	.	.	?	?
Cc1ccccc1OCCC(=O)Nc1ccc(S(=O)(=O)N2CCCC2)cc1	.	.	1%	.	.	.	.	.	.	.	.	.
CCC(=O)N(CC)C1=C(O)c2ccccc2C(=O)C1=O	16µM*	?	24µM*	11µM*	79µM*	?	?	?	?	?	-98%	25µM*
COc1ccc(CNC(=O)C(=O)Nc2c3c(nn2-c2ccccc2)CSC3)cc1	0%	-1%	.	.	-13%	8%	.	.	.	.	.	.
O=C1C=C(c2ccccc2)C(=O)N1Nc1ccccc1	?	-14%	8.4µM*	10µM*	?	-7%	5.6*	7.9µM*	21µM*	?	16µM*	25µM*
Cc1cccc(C(=O)Oc2csc(=S)n2C(=O)c2cccc(C)c2)c1	13µM*	-15%	4.7µM*	45µM*	?	-24%	8.9*	2.8µM*	4%	3%	1.3µM*	2.5µM*
Cc1cccc(N=C2NC(=O)/C(=C/c3cccnc3)S2)c1C	?	-12%	-26%	?	5%	-13%	.	.	.	.	.	.
O=C(Cc1ccc([N+](=O)[O-])cc1)N1CCCc2ccccc21	?	-1%	?	-3%	3%	-21%	.	.	.	.	.	.
O=C(CC1C(=O)NCCN1C1CCCC1)NCc1cccc(OC(F)(F)F)c1 (stereo not given)	.	.	9%	9%	-6%	.	.	.	.	.	.	.
SMILES	Tau ThT inhib	Tau FP inhib	PLK1 PBD inh	Sfp PPTase inh	VDR inhibitor	Tau fluor counter	VDR confirm	VDR FP fluor	VDR bla reporter	VDR viability	TbPYK confirm	TbPYK ADP-Glo
O=C(O)CCc1ccc(-c2ccc(Cl)cc2)o1	?	4%	?	20µM*	?	-1%	.	.	.	.	?	?
Cn1c(SCC(=O)NC2CCCCC2)nnc1-c1cccc(N)c1	3%	5%	-16%	-9%	-2%	-1%	.	.	.	.	?	?
COc1cccc(CC(=O)NCc2ccc3c(c2)CCN3C(C)=O)c1	7%	5%	.	.	0%	5%	.	.	.	.	.	.
CCOC(=O)Cc1csc(NC(=O)c2cccc(OC)c2)n1	-6%	1%	-8%	8%	16%	-1%	.	.	.	.	.	.
Nc1cc(N)nc(SCC(=O)NC2CCCCCCC2)n1	.	.	-5%	.	2%	.	.	.	.	.	.	.
CC(OC(=O)C1=Cc2ccccc2OC1)C(=O)NCC1CCCO1 (stereo not given)	.	.	12µM*	.	?	.	.	.	.	.	-7%	-7%
